According to PubChem BioAssay (NCATS):
Several values for one entry are separate records, joined by “and”; a condition that tells them apart may be missing. Equal values may be shown once. Records with an inconclusive call do not appear. Activity calls are given as the source filed them. Calls follow the shape of the dose curve; as a rule, active = well fitted inhibition curve with a large enough effect; inconclusive = small, poorly fitted or top-dose-only effect; inactive = flat fitted curve, though single readings scatter.
% is scaled to controls: 0 for no effect and ±100 for the full control effect.

Each molecule was assayed on KB-3-1 (assay: Cytotoxic Profiling of Annotated Libraries Using Quantitative High-Throughput Screening (AID 1296008; also: nearly all actives have a fitted effect of over 60% in size)). Conditions: Five cell lines viability, CellTiter-Glo ATP luminescence, 48-72 h; max response: hits give low values.
In short: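 Cells exposed to compounds for 48 or 72 hr at 37 degrees Celsius. Viability read as ATP-coupled luminescence with CellTiter-Glo after 10 min at room temperature.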
For `C[C@H]1CC[C@@H]2[C@@H](C)[C@H]3[C@H](C[C@H]4[C@@H]5CC=C6CC(O[C@@H]7O[C@H](CO)[C@H](O)[C@H](O[C@@H]8O[C@H](CO)[C@@H](O)[C@H](O)[C@H]8O)[C@H]7O[C@H]7O[C@@H](C)[C@H](O)[C@@H](O)[C@H]7O)CC[C@]6(C)[C@H]5CC[C@]34C)N2C1` (some centres undefined), the max response was 48.6% (inactive). For `O=CC=O`, the max response was -15.6% (inactive). With `C[C@@H](CO)NC(=O)[C@@H]1C=C2c3cccc4[nH]cc(c34)C[C@H]2N(C)C1` the max response was 1.7% (inactive). With `CCCCC[C@@H](O)C1C(=O)OC(C)[C@H](O)/C=C/C=C/C=C/C=C/C=C(\C)C(O)C(O)C(O)C[C@H](O)C[C@H](O)C[C@H](O)C[C@H](O)C[C@@H]1O` (some centres undefined) the max response was -4.4% (inactive) and -1.2% (inactive). For `CCN(CC)CCO[C@H]1CC[C@@]2(C)C(=CC[C@@H]3[C@@H]2CC[C@]2(C)C(=O)CC[C@@H]32)C1`, the max response was -11.5% (inactive). In the case of `O=C1C=C2C=C[C@@H]3C[C@@]2(O1)[C@H]1CCCCN31`, the max response is reported as -12.4% (inactive). `CCC(=O)O[C@@](Cc1ccccc1)(c1ccccc1)[C@@H](C)CN(C)C` was tested, and the max response was -0.686% (inactive). `C=C[C@H]1CN2CC[C@H]1C[C@H]2[C@H](OC(=O)OCC)c1ccnc2ccc(OC)cc12` was tested, and the max response was 4.99% (inactive). In the case of `O=C1CN=C(c2ccccc2)c2cc(Cl)ccc2N1CC1CC1`, the max response is reported as 1.41% (inactive). For `CCC1(c2ccccc2)C(=O)NC(=O)N(C(=O)c2ccccc2)C1=O` (centres undefined), the max response was -9.95% (inactive). In the case of `CCOc1ccc2c3c1O[C@H]1[C@@H](O)C=C[C@H]4[C@@H](C2)N(C)CC[C@@]341`, the max response is reported as -8.27% (inactive). With `C=CCN1CC[C@]23c4c5ccc(O)c4O[C@H]2[C@@H](O)C=C[C@H]3[C@H]1C5` the max response was 10.7% (inactive). For `O=[N+]([O-])c1ccccc1`, the max response was 12.1% (inactive). In the case of `O=C(OCCN1CCCCC1)C(O)(c1ccccc1)c1ccccc1`, the max response is reported as 1.68% (inactive). `CCOC(=O)c1ccccc1C(=O)OCC` was tested, and the max response was -4.85% (inactive). With `COC(=O)[C@@H]1[C@H]2CC[C@@H](C[C@H]1OC(=O)c1ccccc1)N2C` the max response was 0.336% (inactive). With `CCCCCCC(=O)O[C@H]1CC[C@H]2[C@@H]3CC[C@H]4CC(=O)C=C(C)[C@]4(C)[C@H]3CC[C@]12C` the max response was -2.21% (inactive). `C[C@]12CCC(=O)C=C1C=C[C@@H]1[C@@H]2CC[C@@]2(C)[C@H]1CC[C@@]2(O)CCC(=O)O` was tested, and the max response was 17.7% (inactive). `C/C(=C\c1csc(C)n1)[C@@H]1C[C@@H]2O[C@]2(C)CCC[C@H](C)[C@H](O)[C@@H](C)C(=O)C(C)(C)[C@@H](O)CC(=O)O1` was tested, and the max response was -86.7% (inactive).
